Shown are actives, neighbours in structure and some others; about 2.1% of the full set was active somewhere.
FUS suppressor = qHTS for Suppressors of FUS Proteinopathy: Primary screen using FUS-linked yeast assay | Potency, µM (series often up to 76.6 µM), actives largely listed as activators | 0.24% of 390,000 active | AID 1347120, 2019 | S. cerevisiae FUS-expressing, growth rescue, OD600, 24 h;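 note: plate controls were DMSO vehicle for no effect and reference control for full effect; nearly all actives have a fitted effect of over 55% in size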
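Cultures pregrown in 2.5% raffinose medium are shifted to minimal medium containing 2% galactose to express toxic FUS. Compounds are tested at several concentrations. After 24hr at 30C, growth is quantified at 600 nm absorbance.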
Abeta yeast res = qHTS for compounds that reverse cellular toxicity of Amyloid beta (A-beta) peptide in yeast: Primary Screen. yeast expressing A-beta42, growth rescue, OD600, 48 h; response scale: 0% DMSO, 100% iron-clioquinol control. Potency, µM (highest dose often 46.1 µM), hits mostly activators. 0.063% of 410,000 active; note: nearly all actives have a fitted effect of over 55% in size
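Yeast A-beta toxicity model in growth medium with pinned compounds, 48 h at 30 C; growth read as absorbance at 600 nm. Normalized to FeCl3/clioquinol equimolar mix (positive) and DMSO (negative).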
TDP-43 yeast inh = qHTS of TDP-43 Inhibitors. TDP-43 expressing yeast growth rescue, BacTiter-Glo, 24 h. Potency, µM (series often up to 46.1 µM), inactives show at the top dose growth rescue (activation), most hits filed as activators. 1.8% of 410,000 active. AID 652104, 2013; note: % of control where 0% means no effect; nearly all actives have a fitted effect of over 50% in size
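Growth rescue of TDP-43-toxic yeast measured as ATP luminescence (BacTiter-Glo). Cells grown to mid-log in raffinose, induced in galactose at OD600=0.02, exposed to compound 24 hr at 30 deg C.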
aSyn yeast inh = qHTS of alpha-syn Inhibitors | Yeast expressing alpha-synuclein, growth rescue, BacTiter-Glo, 24 h | Potency, µM (titrated, usually from 46.1 µM), for inactives: at the highest dose growth rescue (activation), most hits filed as activators | 0.14% of 370,000 active | AID 652106, 2013; note: % of control where 0% means no effect; nearly all actives have a fitted effect of over 65% in size
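Screening used galactose-induced yeast with toxic alpha-synuclein levels, exposed to compound for 24 hr at 30 deg C. Cell growth, read with BacTiter-Glo luminescence, gave the measured signal.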
Numbers without * were called inactive; i = inactive; u = inconclusive; x = no result given. Calls come from the whole dose curve; as a rule, active = well fitted curve in the direction sought with a large enough effect; inconclusive = small, poorly fitted or top-dose-only effect, or another doubt; inactive = no such curve, though single readings can be large; an effect the other way counts as inactive or inconclusive. Potency is the fitted concentration of half-maximal effect.

SMILES	FUS suppressor	Abeta yeast res	TDP-43 yeast inh	aSyn yeast inh
S=C(NCCc1ccccc1)N1Cc2cc(N3CCCCC3)ccc2-n2nncc2C1	u	i	35µM*	12%
O=[N+]([O-])c1ccc(S(=O)(=O)N2CCn3cccc3C2c2ccccc2F)cc1 (stereo not given)	u	i	22µM*	x
COc1ccc(C(=O)C23CN4CN(CN(C4)C2)C3)cc1	i	i	-23%	-9%
Nc1cnn(-c2ccccc2)c(=O)c1Cl	i	i	8%	-1%
O=C1N(c2ccc(Cl)cc2)C(c2cccnc2)N2CCCN12 (stereo not given)	i	i	35µM*	u
C=CCCC[C@@H]1OC(=O)CNC(=O)C([C@@H](C)CC)NC(=O)[C@@H]2CCCN2C(=O)C([C@@H](C)CC)OC(=O)[C@H](Cc2ccccc2)N(C)C(=O)[C@H](C(C)C)NC(=O)C1(C)C (stereo not given in full)	4µM*	i	-2%	11%
C=CCCC(NC(=O)OCc1ccccc1)P(=O)(Oc1ccccc1)Oc1ccccc1 (stereo not given)	i	x	x	x
N#Cc1ccccc1Cn1cc(C(=O)C2CC2)c2ccccc21	i	i	20µM*	11%
N#CSCC(=O)N1c2ccccc2CCc2ccccc21	x	u	18µM*	0%
C=CCNc1nnc(Sc2ncccc2[N+](=O)[O-])s1	i	i	u	1%
